# Assay results: the supplement of paper PMC9135407
# “And” between values parts separate entries of the source, which are not always exact repeats. Equal entries are not always repeated. Structures can show the parent of a compound that is named as a salt. Out of some 5,800 compounds screened, about 620 (11%) showed activity. Only a selection was taken, and actives are over-represented in it overall. Unmarked numbers belong to inactive results.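 How the source made its calls: active = score above a cut-off or among the top three wells of a plate; in these data no inactive exceeds 0.85.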
# Test system: primary human hepatic stellate cells (donor 1)
# Test: scaled lipid accumulation score (0 = DMSO-like, 1 = nortriptyline-like); higher = stronger HSC inactivation (lipid re-accumulation), active = hit call of the paper
# Conditions: 48 h
# [1] = library stock concentration: 3.33 mM
# [2] = library stock concentration: 10 mM
# [3] = library stock concentration: 80 uM
# [4] = library stock concentration: 400 uM
# [5] = library stock concentration: 2 mM
# [6] = library stock concentration: 1 mM
smiles,measurement,setting,value
"CNC(=O)[C@H](Cc1c[nH]c2ccccc12)NC(=O)[C@@H](CC(=O)NO)CC(C)C [Ilomastat (GM6001, Galardin)]",scaled lipid accumulation score,[1],≤ -0.009
same,scaled lipid accumulation score,[2],≤ 0
CNC(=O)[C@H](Cc1c[nH]c2ccccc12)NC(=O)[C@@H](CC(=O)NO)CC(C)C,scaled lipid accumulation score,library stock concentration: 12.9 mM,≤ -0.009
NC(=O)N1c2ccccc2CC(O)c2ccccc21 (centres undefined) [Licarbazepine],scaled lipid accumulation score,[2],0.008
O=c1c(O)c(-c2ccc(O)c(O)c2)oc2cc(O)c(O)c(O)c12 [Quercetagetin],scaled lipid accumulation score,[1],≤ 0
O=C(O)C(Cc1c[nH]c2ccccc12)N1C(=O)c2ccccc2C1=O (centres undefined),scaled lipid accumulation score,[3],≤ 0
same,scaled lipid accumulation score,[4],≤ 0
same,scaled lipid accumulation score,[5],≤ 0
same,scaled lipid accumulation score,[1],≤ 0
same,scaled lipid accumulation score,[2],0.017 and ≤ 0
C#CCOc1ccccc1CCCCCC(=O)NS(C)(=O)=O,scaled lipid accumulation score,[6],0.013
O=C1CCc2ccc(OCCCCN3CCN(c4cccc(Cl)c4Cl)CC3)cc2N1 [Aripiprazole],scaled lipid accumulation score,[1],≤ 0
same,scaled lipid accumulation score,library stock concentration: 4.5 mM,0.238 and 0.464
same,scaled lipid accumulation score,[2],0.827
O=C1CCc2cc(OCCCCc3nnnn3C3CCCCC3)ccc2N1 [Cilostazol],scaled lipid accumulation score,,≤ 0
same,scaled lipid accumulation score,[1],≤ 0
same,scaled lipid accumulation score,library stock concentration: 5.4 mM,≤ 0
O=C1CCc2ccc(OCCCCN3CCN(c4cccc(Cl)c4Cl)CC3)cc2N1,scaled lipid accumulation score,[2],0.964 (active)
Cn1sc(=O)n(Cc2ccccc2)c1=O [GSK-3b Inhibitor I],scaled lipid accumulation score,[1],≤ 0
Cc1ccc(NC2=CC(=O)c3sc(C)nc3C2=O)cc1 [Cdk4 Inhibitor III],scaled lipid accumulation score,[1],0.942 (active)
Cc1ccc(NC2=CC(=O)c3sc(C)nc3C2=O)cc1 [Ryuvidine],scaled lipid accumulation score,[2],0.904 (active)
O=C(O)[C@]1(Cc2cccc(Nc3nccs3)n2)CC[C@@H](Oc2cccc(Cl)c2F)CC1,scaled lipid accumulation score,[1],≤ 0
same,scaled lipid accumulation score,[2],0.039
CCC[C@H](NC(=O)[C@@H]1[C@H]2CCC[C@H]2CN1C(=O)[C@@H](NC(=O)[C@@H](NC(=O)c1cnccn1)C1CCCCC1)C(C)(C)C)C(=O)C(=O)NC1CC1 [Telaprevir (VX-950)],scaled lipid accumulation score,[1],≤ 0
same,scaled lipid accumulation score,[2],≤ 0
CCCCCCCCCCCCCCCCOC[C@H](COP(=O)([O-])OCC[N+](C)(C)C)OC(=O)NC [Methylcarbamyl PAF C-16],scaled lipid accumulation score,[6],≤ 0
O=C(O)CCC/C=C\C[C@H]1[C@@H](/C=C/[C@@H](O)CCc2ccccc2)[C@H](O)C[C@@H]1O [8-iso-17-phenyl trinor Prostaglandin F2.alpha.],scaled lipid accumulation score,[6],≤ 0
O=C1CC2(CCCC2)CC(=O)N1CCCCNCC1COc2ccccc2O1 (centres undefined),scaled lipid accumulation score,[2],0.376
CCN(CC)CCOC(=O)C(c1ccccc1)C1CCCCC1 (centres undefined) [Drofenine hydrochloride],scaled lipid accumulation score,,0.317
same,scaled lipid accumulation score,[2],0.335
CNC(C)C(=O)NC(C(=O)N1CCCC1C(=O)NC(C(=O)NCCCCCCNC(=O)C(NC(=O)C1CCCN1C(=O)C(NC(=O)C(C)NC)C1CCCCC1)C(c1ccccc1)c1ccccc1)C(c1ccccc1)c1ccccc1)C1CCCCC1 (centres undefined),scaled lipid accumulation score,[1],0.26
same,scaled lipid accumulation score,[2],0.061
Cl.O=C(NCCCN1CCCCCC1)C(c1ccccc1)C1CCCCC1 (centres undefined),scaled lipid accumulation score,[2],0.897 (active)
CN1CC(O)C(O)C(O)C1CO (centres undefined) [N-Methyl-1-deoxynojirimycin],scaled lipid accumulation score,[2],≤ -0.07
Cc1[nH]nc2ccc(-c3cncc(OC[C@@H](N)Cc4ccccc4)c3)cc12,scaled lipid accumulation score,[2],0.795
Cc1n[nH]c2ccc(-c3cncc(OC[C@@H](N)Cc4ccccc4)c3)cc12,scaled lipid accumulation score,[1],1.24 (active)
O=c1cnn([C@@H]2O[C@H](CO)[C@@H](O)[C@H]2O)c(=O)[nH]1,scaled lipid accumulation score,[2],≤ 0
CNCCC(Oc1ccc(C(F)(F)F)cc1)c1ccccc1.Cl (centres undefined),scaled lipid accumulation score,[2],0.914 (active)
CNCCC(Oc1ccc(C(F)(F)F)cc1)c1ccccc1.Cl (centres undefined) [Fluoxetine],scaled lipid accumulation score,library stock concentration: 5.8 mM,0.96 (active)
CNCCC(Oc1ccc(C(F)(F)F)cc1)c1ccccc1.Cl (centres undefined) [Fluoxetine hydrochloride] [listing 1 of 2 here],scaled lipid accumulation score,[2],1.57 (active)
CNCCC(Oc1ccc(C(F)(F)F)cc1)c1ccccc1.Cl (centres undefined) [Fluoxetine HCl],scaled lipid accumulation score,[1],0.709 (active)
same,scaled lipid accumulation score,[2],1.02 (active)
CCCCCCCCCCCCCCCC(=O)N[C@H](C)CO [R-Palmitoyl-(1-methyl) Ethanolamide],scaled lipid accumulation score,[6],0.031
CCCCC[C@H](O)/C=C/[C@H]1[C@@H](O)CC(=O)[C@@H]1CCCCCCC(=O)O [11.beta.-Prostaglandin E1],scaled lipid accumulation score,[6],≤ 0
COc1ccnc2[nH]cc(C(=O)C(=O)N3CCN(C(=O)c4ccccc4)C[C@H]3C)c12,scaled lipid accumulation score,[1],≤ 0
same,scaled lipid accumulation score,[2],0.019
O=C(O)c1ccc(N2C(=O)C(=Cc3ccc(-c4ccc([N+](=O)[O-])cc4)o3)C=C2c2ccccc2)cc1,scaled lipid accumulation score,[1],0.129
same,scaled lipid accumulation score,[2],0.284
Cc1nc(N)ncc1-c1nc(N2CCOCC2)c2sc(C(C)(C)O)cc2n1,scaled lipid accumulation score,[4],0.092
same,scaled lipid accumulation score,[5],≤ -0.005
same,scaled lipid accumulation score,[2],≤ -0.005
O=C(CCCCc1ccccc1)C(F)(F)C(F)(F)F,scaled lipid accumulation score,[6],≤ 0
CC1CC(OC(=O)C(O)c2ccccc2)CC(C)(C)C1 (centres undefined),scaled lipid accumulation score,[2],0.065
CC1CC(OC(=O)C(O)c2ccccc2)CC(C)(C)C1 (centres undefined) [Cyclandelate],scaled lipid accumulation score,[1],≤ 0
same,scaled lipid accumulation score,[2],0.196
COc1cc2c(cc1OC)-c1[nH]nc(Nc3cccc(F)c3)c1C2,scaled lipid accumulation score,[3],≤ -0.001
same,scaled lipid accumulation score,[4],≤ -0.001
same,scaled lipid accumulation score,[6],≤ 0
same,scaled lipid accumulation score,[5],0.073
same,scaled lipid accumulation score,[2],0.232
COc1cc2c(cc1OC)-c1[nH]nc(Nc3cccc(F)c3)c1C2 [PDGF Receptor Tyrosine Kinase Inhibitor IV],scaled lipid accumulation score,[1],0.044
O[C@H]1[C@H](O)[C@@H](O)[C@@H]2O[C@@H]2[C@@H]1O (racemic) [Conduritol b epoxide],scaled lipid accumulation score,library stock concentration: 12.3 mM,≤ 0
Cc1cc(O)c(C=O)c2c1C(=O)Oc1c(C)c(O)c3c(c1O2)C(O)OC3=O (centres undefined) [Norstictic acid],scaled lipid accumulation score,[2],≤ 0
CNCCC(Oc1ccc(C(F)(F)F)cc1)c1ccccc1 (centres undefined) [Fluoxetine],scaled lipid accumulation score,[2],0.637
CN(CC[C@@H](Oc1ccc(C(F)(F)F)cc1)c1ccccc1)CC(=O)[O-].[Li+],scaled lipid accumulation score,[2],0.149
CNCCC(Oc1ccc(C(F)(F)F)cc1)c1ccccc1 (centres undefined) [Fluoxetine hydrochloride],scaled lipid accumulation score,[2],0.09
CNCCC(Oc1ccc(C(F)(F)F)cc1)c1ccccc1.Cl (centres undefined) [Fluoxetine hydrochloride] [listing 2 of 2 here],scaled lipid accumulation score,,1.05 (active)
CN(CC[C@@H](Oc1ccc(-c2ccccc2)cc1)c1ccc(F)cc1)CC(=O)O [ALX 5407 hydrochloride],scaled lipid accumulation score,[2],≤ -0.006
CNCC[C@H](Oc1ccc(C(F)(F)F)cc1)c1ccccc1 [S-(+)-Fluoxetine hydrochloride],scaled lipid accumulation score,[2],0.403
O=C(NCc1ccncc1)C12CC3CC(C1)CC(c1ccc(Cl)cc1)(C3)C2,scaled lipid accumulation score,library stock concentration: 13.1 mM,0.27
C[C@H](N[C@@H](CCc1ccccc1)C(=O)O)C(=O)N1Cc2ccccc2C[C@H]1C(=O)O,scaled lipid accumulation score,[2],≤ 0
Cc1[nH]c(/C=C2\C(=O)Nc3ccc(S(=O)(=O)N(C)c4cccc(Cl)c4)cc32)c(C)c1C(=O)N1CCN(C)CC1 [Met Kinase Inhibitor],scaled lipid accumulation score,[1],1.38 (active)
CN1CCN(C(=O)c2cc3cc(Cl)ccc3[nH]2)CC1,scaled lipid accumulation score,[1],0.053
same,scaled lipid accumulation score,[2],0.452
Cc1[nH]c(/C=C2\C(=O)Nc3ccc(S(=O)(=O)Cc4c(Cl)cccc4Cl)cc32)c(C)c1C(=O)N1CCC[C@@H]1CN1CCCC1 [listing 1 of 2 here],scaled lipid accumulation score,[1],0.429
same,scaled lipid accumulation score,[2],0.553 and 0.41 and 0.638
Cc1[nH]c(C=C2C(=O)Nc3ccc(S(=O)(=O)N(C)c4cccc(Cl)c4)cc32)c(C)c1C(=O)N1CCN(C)CC1,scaled lipid accumulation score,[1],1.39 (active)
same,scaled lipid accumulation score,[2],1.27 (active)
O=C1Nc2ccc(Cl)cc2/C1=C/c1cc(Cl)c(O)c(Cl)c1,scaled lipid accumulation score,[3],≤ -0.001
same,scaled lipid accumulation score,[4],≤ -0.001
same,scaled lipid accumulation score,[5],≤ -0.001
same,scaled lipid accumulation score,[2],≤ -0.001
Cc1[nH]c(/C=C2\C(=O)Nc3ccc(S(=O)(=O)N(C)c4cccc(Cl)c4)cc32)c(C)c1C(=O)N1CCN(C)CC1,scaled lipid accumulation score,[3],0.129
same,scaled lipid accumulation score,[4],0.261
Cc1[nH]c(/C=C2/C(=O)Nc3ccc(S(=O)(=O)N(C)c4cccc(Cl)c4)cc32)c(C)c1C(=O)N1CCN(C)CC1,scaled lipid accumulation score,[5],0.927 (active)
same,scaled lipid accumulation score,[2],1.14 (active)
CN1CCCN(C(=O)c2cccc(-c3ccc(/C=C4/C(=O)Nc5ccc(Cl)cc54)o3)c2)CC1,scaled lipid accumulation score,[1],0.657
same,scaled lipid accumulation score,[2],≤ -0.001
"O=C1Nc2ccc(Cl)cc2/C1=C/c1cc(Cl)c(O)c(Cl)c1 [PKR Inhibitor, Negative Control]",scaled lipid accumulation score,[1],≤ 0
Cc1[nH]c(/C=C2\C(=O)Nc3ccc(S(=O)(=O)Cc4c(Cl)cccc4Cl)cc32)c(C)c1C(=O)N1CCC[C@@H]1CN1CCCC1 [listing 2 of 2 here],scaled lipid accumulation score,[3],1.15 (active)
same,scaled lipid accumulation score,[4],1.16 (active)
same,scaled lipid accumulation score,[5],1.16 (active)
COC(=O)C[C@H](NC(=O)[C@H](C)NC(=O)[C@@H](NC(=O)OCc1ccccc1)C(C)C)C(=O)CF,scaled lipid accumulation score,library stock concentration: 10.7 mM,≤ -0.012
CC(=O)N[C@@H](CCC(N)=O)C(=O)O,scaled lipid accumulation score,[2],≤ 0
N#CC(c1ccnc(NCCc2cccnc2)n1)c1nc2ccccc2s1 (centres undefined),scaled lipid accumulation score,[3],≤ 0
same,scaled lipid accumulation score,[4],≤ 0
same,scaled lipid accumulation score,[5],0.058
same,scaled lipid accumulation score,[2],0.62
N#CC(c1ccnc(NCCc2cccnc2)n1)c1nc2ccccc2s1 (centres undefined) [JNK Inhibitor V],scaled lipid accumulation score,[1],0.329
